{"source": "PubChem BioAssay AID1239", "about": "(SRMLSC, 2008)", "note": "In all, about 190,000 compounds went through this assay and about 3,100 (1.6%) were called active. The sample holds actives, similar compounds and a random draw of the others, so the mix is not that of the screen. A number with no mark means an inactive call. Rule as the data show it: active = fold change above about 3.3; inconclusive = no clear call, values can overlap the other calls; inactive = below that."}
{"experiment": "NF-kB upregulation, human neuronal cells – cell-based, HTS, primary screen (AID 1239)", "conditions": "NF-kB reporter expression, at 12.5 µM, hits give high values"}
{"smiles": "COC(=O)C(=Nc1ccccc1)/C(C(=O)C(=O)N(C)c1ccccc1)=C(\\O)c1ccc(Cl)cc1", "fold change": 0.95}
{"smiles": "O=C(N/N=C/C=C/c1ccco1)c1cccs1", "fold change": 1.09}
{"smiles": "O=S(=O)(c1cccs1)N1CCc2ccccc2C1", "fold change": 1.07}
{"smiles": "C/C(=N\\N)c1c(-c2ccccc2)c2cc(Br)ccc2[nH]c1=O", "fold change": 0.98}
{"smiles": "CCCC(=O)Nc1cccc(-c2cn3ccsc3n2)c1", "fold change": 1.3}
{"smiles": "CCCN(CCC)c1ccc(C(O)c2nnc(-c3ccccc3)o2)cc1", "note": "(centres undefined)", "fold change": 1.05}
{"smiles": "CC1Cc2ccccc2N1S(=O)(=O)c1c(N)n(C)c(=O)n(C)c1=O", "note": "(centres undefined)", "fold change": 1.07}
{"smiles": "CC(C)c1ccc(C(=O)NCCCc2ccccc2)cc1", "fold change": "4 (active)"}
{"smiles": "COc1ccc(/C=N/NC(=O)Cn2cc(C(F)(F)F)ccc2=O)cc1", "fold change": 1.07}
{"smiles": "O=Cc1ccc(Oc2cccc(C(F)(F)F)c2)nc1", "fold change": 1.2}
{"smiles": "O=C(C1CCN(C2CCN(Cc3cccc4c3OCO4)CC2)CC1)N1CCOCC1", "fold change": 1.05}
{"smiles": "CCOc1ccc2nc(NCCNC(=O)C(C)(C)C)c(C)cc2c1", "fold change": 1.12}
{"smiles": "COc1ccc(-c2cc(C)nc3nc(N)nn23)cc1", "fold change": 1.23}
{"smiles": "COc1ccc(Nc2nc(-c3ccccc3)cs2)cc1", "fold change": "12.5 (active)"}
{"smiles": "Cc1cccc(-n2c(C)cc(/C=N\\NC(=O)c3cccs3)c2C)c1", "fold change": 0.9}
{"smiles": "COc1ccccc1-c1cc(C(=O)N2CCCCC2)no1", "fold change": "6.86 (active)"}
{"smiles": "O=C(Nc1cccc([N+](=O)[O-])c1)Nc1ccc(Cl)cn1", "fold change": 0.9}
{"smiles": "COc1ccc(-c2nc3cnccn3c2NC(C)(C)CC(C)(C)C)cc1O", "fold change": 0.68}
{"smiles": "COc1ccc(S(=O)(=O)N2CCCCCC2)cc1C(=O)OCC(=O)Nc1cc(C)on1", "fold change": 0.91}
{"smiles": "CC1(C)CC(=O)C(C2c3ccccc3S(=O)(=O)c3ccccc32)C(=O)C1", "fold change": 1.19}
{"smiles": "CCn1c(SCC(=O)N(C)C2CCS(=O)(=O)C2)nnc1-c1cccs1", "note": "(centres undefined)", "fold change": 1.03}
{"smiles": "O=C1CCCC2=C1C(c1cccs1)CC(=O)N2c1ccc(F)cc1", "note": "(centres undefined)", "fold change": 1.01}
{"smiles": "O=C(Cc1nn[nH]n1)NCCC1=CCCCC1", "fold change": 1.18}
{"smiles": "CCCCCC(=O)Nc1ccc(-c2cn3cccnc3n2)cc1", "fold change": 0.94}
{"smiles": "CN(NC(=O)c1ccccc1)c1nc2ccccc2nc1C(F)(F)F", "fold change": 1.32}
{"smiles": "O=C(CSc1nc2ccccc2[nH]1)c1cccs1", "fold change": "3.8 (active)"}
{"smiles": "COc1ccc(N2CCN(c3ccc([N+](=O)[O-])cc3Cl)CC2)cc1", "fold change": 0.93}
{"smiles": "CCCCC(O)(CCCC)C(=O)NN(C(=O)CCl)c1ccccc1", "fold change": "4.9 (active)"}
{"smiles": "O=C(Nc1nc(-c2ccncc2)cs1)C1COc2ccccc2O1", "note": "(centres undefined)", "fold change": 1.25}
{"smiles": "Cc1nc(-c2ccccc2)sc1C(=O)/C=C/N(C)C", "fold change": 1.77}
{"smiles": "Cc1cc(C)nc(N/N=C/c2c(C)oc3ccccc23)n1", "fold change": 1.11}
{"smiles": "CC(C)CCC(C)NC(=O)c1ccc2nccnc2c1", "note": "(centres undefined)", "fold change": 1.64}
{"smiles": "Cc1ccc(-c2cn3cc(C)ccc3n2)cc1", "fold change": 0.56}
{"smiles": "Cc1nnc(SCC(=O)N2CCc3ccccc32)n1-c1ccccc1", "fold change": 1}
{"smiles": "CC(C)(C)NC(=O)Cn1cnc2cc([N+](=O)[O-])ccc2c1=O", "fold change": 1.11}
{"smiles": "COc1cc(SC)ccc1C(=O)Nc1nc(C)cs1", "fold change": 0.52}
{"smiles": "COc1cc2c(cc1OC)CN(C(=O)c1ccc(S(=O)(=O)N3CCCCCC3)cc1)CC2", "fold change": 0.87}
{"smiles": "COc1ccccc1-c1cc(C(=O)NCCCn2ccnc2)no1", "fold change": 1.28}
{"smiles": "O=C(c1cnn(-c2ccc(Cl)cc2)c1)c1ccccc1O", "fold change": "6.38 (active)"}
{"smiles": "COc1cc2c(cc1OC)CN(C(=O)c1cc(=O)c3ccccc3o1)CC2", "fold change": 0.82}
{"smiles": "O=C(Nc1cc2ccccc2oc1=O)C1CCCCC1", "fold change": "4.4 (active)"}
{"smiles": "CCN(CC)CCNS(=O)(=O)c1ccc(/C=C/C(=O)O)cc1", "fold change": 1.3}
{"smiles": "N/C(=N\\OC(=O)c1ccc([N+](=O)[O-])cc1)c1ccccn1", "fold change": "5.12 (active)"}
{"smiles": "COCCNc1nc(N)c([N+](=O)[O-])c(NCCO)n1", "fold change": 0.91}
{"smiles": "COc1ccc(-c2csc(Cc3nc(O)cs3)n2)cc1", "fold change": "3.76 (active)"}
{"smiles": "O=C(O)CSCC(=O)Nc1ccc(C(F)(F)F)cc1", "fold change": 1.18}
{"smiles": "C/C(=N\\Nc1ncc(Cl)cc1Cl)c1ccc(S(=O)(=O)NCc2ccco2)cc1", "fold change": 1.29}
{"smiles": "COc1ccc(C(=S)Nc2ccccc2)cc1", "fold change": 1.98}
{"smiles": "C=CCn1cc(-c2cccc(C(F)(F)F)c2)cc(C#N)c1=O", "fold change": 1.06}
{"smiles": "O=C(Nc1ccc2c(c1)OCCO2)c1ccc(Cl)c(S(=O)(=O)N2CCCCC2)c1", "fold change": 0.9}
{"smiles": "O=C(NCc1ccccc1)C1CCCN(c2nc3ccsc3c(=O)s2)C1", "note": "(centres undefined)", "fold change": 1.06}
{"smiles": "O=C(NNc1ncnc2c1cnn2-c1ccccc1)c1ccco1", "fold change": 1.27}
{"smiles": "O=C(Nc1ccc2c(c1)OCCO2)C1CCCN(c2ncccn2)C1", "note": "(centres undefined)", "fold change": "4.28 (active)"}
{"smiles": "CC(C)C(=O)OCC(=O)Nc1ccc2c(c1)CCC2", "fold change": 1.06}
{"smiles": "CC1=NN(c2ccccc2)C(=O)C1C(=O)c1ccc([N+](=O)[O-])cc1", "note": "(centres undefined)", "fold change": 0.91}
{"smiles": "CC(=O)c1ccc(N2CCN(CC(=O)Nc3ccccc3N3CCOCC3)CC2)cc1", "fold change": 1}
{"smiles": "COc1cccc(CN(C)CC(=O)Nc2ccccc2C(=O)Nc2ccccc2)c1", "fold change": 0.95}
{"smiles": "Cc1noc(C)c1/C=N/Nc1ccc2ccccc2n1", "fold change": "4.12 (active)"}
{"smiles": "CC(C)OC(=O)CN1CCN(c2ccc(Cl)cc2)CC1", "fold change": 1.18}
{"smiles": "CCn1c(SCc2ccc(C)cc2)nnc1-c1nn(-c2ccccc2)ccc1=O", "fold change": 1.19}
{"smiles": "CC1CCCN(c2ccc(C(=O)NCCc3ccccc3)cn2)C1", "note": "(centres undefined)", "fold change": "4.24 (active)"}
{"smiles": "CN(CCN1CCOCC1)Cc1nc(-c2ccc3c(c2)OCO3)no1", "fold change": 1.23}
{"smiles": "Cc1ccc(-c2csc(NNC(=O)c3ccccc3)n2)cc1", "fold change": 0.64}
{"smiles": "CN(c1ccc(C(=O)NCCC2=CCCCC2)cc1)S(C)(=O)=O", "fold change": "3.37 (active)"}
{"smiles": "CCNc1nc(-c2cc3ccccc3o2)cs1", "fold change": 1.19}
{"smiles": "CC(=O)C1(C)N(O)C(C)(C)C(c2cccs2)=[N+]1[O-]", "note": "(centres undefined)", "fold change": 0.95}
{"smiles": "CCOC(=O)c1c(N)nn(C(=O)c2ccccc2)c1-c1ccccc1", "fold change": 1.07}
{"smiles": "CCOc1ccc2nc(SC(CC)C(=O)Nc3cc(C)on3)sc2c1", "note": "(centres undefined)", "fold change": 0.94}
{"smiles": "COc1ccc(Cl)cc1C(=O)NCC#N", "fold change": 0.94}
{"smiles": "COc1ccccc1CC(=O)Nc1ccc(F)cc1F", "fold change": 1.07}
{"smiles": "COc1ccccc1NC(=S)N1CCN(C(c2ccccc2)c2ccccc2)CC1", "fold change": 0.89}
{"smiles": "Cc1cc(C)c2nc(NC(=O)c3ccc4c(c3)OCO4)sc2c1", "fold change": 1.11}
{"smiles": "CC(C)C(=O)Nc1cccc(C(=O)Nc2ccc3c(c2)OCO3)c1", "fold change": "4.07 (active)"}
{"smiles": "O=C(CSc1ccccc1)Nc1ccc(NC(=O)c2ccco2)cc1", "fold change": 1.45}
{"smiles": "Cn1c(-c2ccco2)nc2cc3ccccc3cc21", "fold change": "6.6 (active)"}
{"smiles": "CCN1CCN(C(=O)CN(C)S(=O)(=O)c2ccc3ccccc3c2)CC1", "fold change": 1}
{"smiles": "O=C(O)c1ccc2c(c1)C(=O)N(c1ccc(/C=C/C(=O)c3ccccc3)cc1)C2=O", "fold change": 1.2}
{"smiles": "Cc1cccc(-n2c(C)cc(/C=N/NC(N)=S)c2C)c1", "fold change": 1.29}
{"smiles": "O=C(O)CSc1nnc(-c2ccc3c(c2)OCO3)n1-c1ccccc1", "fold change": 1.41}
{"smiles": "Cc1cc(C)nc(N2CCC(C(=O)Nc3ccc4c(c3)OCCO4)CC2)n1", "fold change": 1.22}
{"smiles": "COc1ccc(-c2cn3ccsc3n2)cc1", "fold change": "5.24 (active)"}
{"smiles": "C/[N+]([O-])=C\\c1ccc([N+](=O)[O-])o1", "fold change": 0.83}
{"smiles": "O=C(Nc1ccc2c(c1)CCC2)c1ccc(Br)s1", "fold change": "11.1 (active)"}
{"smiles": "CN(c1ccc(C(=O)NCc2ccccn2)cc1)S(C)(=O)=O", "fold change": 1.11}
